Assay results from PubChem BioAssay (NCI).
The panel holds about 79,000 compounds, 15% with a hit somewhere; the sample as a whole holds those more often. Calls of active or inactive are those of the source. Cut-off read from the data, not from the text of the source: active = growth inhibition above about 70%; inactive = the rest.

Columns and labels:
[1] = NCI Yeast Anticancer Drug Screen. Data for the rad52 strain (AID 147);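 note: 0% = growth of vehicle-treated control cultures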; settings: S. cerevisiae rad52 mutant growth inhibition, stronger effect = higher value
Procedure, shortened: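 Genetically altered yeast (DNA damage repair defect) treated with compound; inhibition calculated relative to vehicle.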

[2] = NCI Yeast Anticancer Drug Screen. Data for the wt1 strain (AID 149);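 note: 0% = growth of vehicle-treated wt1 cultures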; settings: S. cerevisiae wt1 strain (SPY 50644) growth inhibition, stronger effect = higher value
Procedure, shortened: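 The wt1 strain was treated with compounds, and growth was compared with vehicle-treated cultures to give inhibition.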

[3] = NCI Yeast Anticancer Drug Screen. Data for the rad50EPP+ strain (AID 151);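 note: 0% = growth of vehicle-treated control cultures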; settings: S. cerevisiae rad50 mutant strain, stronger effect = higher value
Procedure, shortened: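 Strain rad50EPP+; compound exposure; % growth inhibition vs vehicle.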

[4] = NCI Yeast Anticancer Drug Screen. Data for the rad50 strain (AID 155);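 note: 0% = growth of vehicle-only cultures of the same strain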; settings: S. cerevisiae rad50 strain growth inhibition, stronger effect = higher value
Procedure, shortened: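 Cells are treated with compound, grown, and their growth is then scored against vehicle-only cultures of the same repair-deficient yeast strain.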

[5] = NCI Yeast Anticancer Drug Screen. Data for the mec2-1 strain (AID 157); settings: S. cerevisiae mec2-1 strain, stronger effect = higher value
Procedure, shortened: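 Cells of the genetically defined mec2-1 yeast strain are incubated with test compound. Inhibition of growth is calculated against vehicle-treated controls.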

[6] = NCI Yeast Anticancer Drug Screen. Data for the rad14 strain (AID 159);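 note: 0% = growth of vehicle-treated control cultures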; settings: S. cerevisiae rad14 strain growth inhibition, stronger effect = higher value
Procedure, shortened: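 Readout: yeast growth inhibition, referenced to vehicle-only cultures. Strain bears a defined alteration in DNA damage repair.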

[7] = NCI Yeast Anticancer Drug Screen. Data for the sgs1 mgt1 strain (AID 161);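 note: 0% = growth of cultures given vehicle only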; settings: S. cerevisiae sgs1 mgt1 strain, stronger effect = higher value
Procedure, shortened: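 Genetically altered yeast, compound exposure, growth inhibition relative to vehicle.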

[8] = NCI Yeast Anticancer Drug Screen. Data for the CLN2oe strain (AID 163);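 note: 0% = growth of vehicle-only control cultures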; settings: S. cerevisiae CLN2oe strain, stronger effect = higher value
Procedure, shortened: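 Strain altered in cell-cycle control, incubated with compound; growth compared to solvent-treated controls.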

[9] = NCI Yeast Anticancer Drug Screen. Data for the cln2 rad14 strain (AID 165);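 note: 0% = growth equal to vehicle treated cultures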; settings: S. cerevisiae cln2 rad14 strain, stronger effect = higher value
Procedure, shortened: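 The screen exposed genetically defined yeast (cln2 rad14) to test compounds and scored growth inhibition relative to vehicle-treated controls.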

[10] = NCI Yeast Anticancer Drug Screen. Data for the bub3 strain (AID 167); settings: S. cerevisiae bub3 mutant strain, stronger effect = higher value
Procedure, shortened: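 Part of a panel of yeast mutants defective in DNA damage repair or cell cycle regulation. Each strain is grown with compound, and inhibition is calculated relative to solvent-treated cultures.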

[11] = NCI Yeast Anticancer Drug Screen. Data for the wt2 strain (AID 169);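 note: 0% = growth of vehicle-treated yeast cultures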; settings: S. cerevisiae wt2 strain growth inhibition, stronger effect = higher value
Procedure, shortened: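 Steps: yeast strain treated with compound; growth recorded; inhibition calculated relative to cultures given vehicle alone.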

[12] = NCI Yeast Anticancer Drug Screen. Data for the sgs1 strain (AID 173);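 note: 0% = growth of vehicle-only control cultures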; settings: S. cerevisiae sgs1 mutant, stronger effect = higher value
Procedure, shortened: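 Inhibition of yeast growth served as the measure. The mutant strain was treated with each compound, and growth was normalised to cultures receiving vehicle alone.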

[13] = NCI Yeast Anticancer Drug Screen. Data for the mlh1 rad18 strain (AID 175); settings: S. cerevisiae mlh1 rad18 strain growth inhibition, stronger effect = higher value
Procedure, shortened: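 Compound-treated yeast growth, normalised to vehicle controls. Strain bears defined DNA repair mutations.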

[14] = NCI Yeast Anticancer Drug Screen. Data for the rad18 strain (AID 177); settings: S. cerevisiae rad18 mutant growth inhibition, stronger effect = higher value
Procedure, shortened: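 Inhibition values reflect reduced yeast growth compared with vehicle-treated controls, using a strain engineered with a DNA damage repair defect.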

[15] = NCI Yeast Anticancer Drug Screen. Data for the mgt1 strain (AID 153); settings: S. cerevisiae mgt1 mutant growth inhibition, stronger effect = higher value
Procedure, shortened: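 Read-out: yeast growth inhibition vs vehicle control. Strain mgt1, drawn from a panel altered in DNA damage repair or cell cycle control.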

[16] = NCI Yeast Anticancer Drug Screen. Data for the mlh1 strain (AID 171);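 note: 0% = growth of vehicle-treated control cultures of the same strain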; settings: S. cerevisiae mlh1 strain growth inhibition, stronger effect = higher value
Procedure, shortened: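 Yeast screen: mutant strain plus compound, growth scored against vehicle control wells.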

[17] = at 5.0 µM (retest, dose inferred, filed as 0.5)
[18] = at 50.0 µM (retest, dose inferred, filed as 5.0)

Measured: growth inhibition

CCCCN(CCCC)C(=O)/C=C/c1ccccc1
inactive: [1]; at 1.2 µM -12% | [1]; at 3.7 µM -9% | [1]; at 11.0 µM -11% | [1]; at 33.0 µM 18% | [2]; at 1.2 µM 0% | [2]; at 3.7 µM 3% | [2]; at 11.0 µM 11% | [2]; at 33.0 µM 10% | [3]; at 1.2 µM -7% | [3]; at 3.7 µM -20% | [3]; at 11.0 µM -2% | [3]; at 33.0 µM 14% | [3]; at 100.0 µM 33% | [4]; at 1.2 µM -15% | [4]; at 3.7 µM -12% | [4]; [17] 5% | [4]; at 11.0 µM -10% | [4]; at 33.0 µM 15% | [5]; at 1.2 µM -5% | [5]; at 3.7 µM -5% | [5]; [17] -1% | [5]; at 11.0 µM -6% | [5]; at 33.0 µM -4% | [6]; at 1.2 µM -1% | [6]; at 3.7 µM -9% | [6]; at 11.0 µM -3% | [6]; at 33.0 µM 23% | [6]; at 100.0 µM 65% | [7]; [17] 4% | [8]; at 1.2 µM -9% | [8]; at 3.7 µM -6% | [8]; at 11.0 µM -23% | [8]; at 33.0 µM -9% | [8]; at 100.0 µM 43% | [9]; [17] 7% | [9]; [18] 20% | [9]; at 50.0 µM 68% | [10]; at 1.2 µM -2% | [10]; at 3.7 µM 10% | [10]; [17] 18% | [10]; at 11.0 µM 21% | [10]; at 33.0 µM 33% | [11]; at 1.2 µM 6% | [11]; at 3.7 µM -4% | [11]; at 11.0 µM 12% | [11]; at 33.0 µM 47% | [12]; at 1.2 µM -17% | [12]; at 3.7 µM -6% | [12]; at 11.0 µM 8% | [12]; at 33.0 µM 33% | [13]; [17] -3% | [14]; at 1.2 µM -6% | [14]; at 3.7 µM -9% | [14]; at 11.0 µM -3% | [14]; at 33.0 µM 4% | [14]; at 100.0 µM 61%
active: [1]; at 100.0 µM 93% | [2]; at 100.0 µM 82% | [4]; [18] 84% | [4]; at 50.0 µM 93.3% | [4]; at 100.0 µM 89% | [5]; [18] 85% | [5]; at 50.0 µM 92.2% | [5]; at 100.0 µM 79% | [7]; [18] 92% | [7]; at 50.0 µM 92.2% | [10]; [18] 76% | [10]; at 50.0 µM 74.2% | [10]; at 100.0 µM 70% | [11]; at 100.0 µM 97% | [12]; at 100.0 µM 87% | [13]; [18] 88% | [13]; at 50.0 µM 81.2%

CCOc1c(N=Nc2ccccc2OC)c(C)nn1C(=S)S
active: [1]; at 100.0 µM 79% | [15]; at 100.0 µM 74% | [4]; at 50.0 µM 98.5% | [5]; at 50.0 µM 97.8% | [6]; at 100.0 µM 78% | [7]; at 50.0 µM 97.7% | [9]; at 50.0 µM 98% | [10]; at 50.0 µM 98% | [11]; at 100.0 µM 75% | [12]; at 100.0 µM 86% | [13]; at 50.0 µM 98.3% | [14]; at 100.0 µM 70%
inactive: [1]; at 1.2 µM 0% | [1]; at 3.7 µM 3% | [1]; at 11.0 µM 11% | [1]; at 33.0 µM 39% | [2]; at 1.2 µM -1% | [2]; at 3.7 µM 1% | [2]; at 11.0 µM 4% | [2]; at 33.0 µM 17% | [2]; at 100.0 µM 52% | [15]; at 1.2 µM -2% | [15]; at 3.7 µM 1% | [15]; at 11.0 µM 3% | [15]; at 33.0 µM 18% | [4]; at 1.2 µM -1% | [4]; at 3.7 µM -1% | [4]; [17] -2% | [4]; at 11.0 µM 8% | [4]; at 33.0 µM 22% | [4]; [18] 36% | [4]; at 100.0 µM 65% | [5]; at 1.2 µM -1% | [5]; at 3.7 µM 0% | [5]; [17] -7% | [5]; at 11.0 µM 2% | [5]; at 33.0 µM 19% | [5]; [18] 4% | [5]; at 100.0 µM 60% | [6]; at 1.2 µM 4% | [6]; at 3.7 µM -1% | [6]; at 11.0 µM 4% | [6]; at 33.0 µM 4% | [7]; [17] 4% | [7]; [18] 49% | [8]; at 1.2 µM -6% | [8]; at 3.7 µM 0% | [8]; at 11.0 µM -3% | [8]; at 33.0 µM 7% | [8]; at 100.0 µM 59% | [9]; [17] -45% | [9]; [18] 4% | [10]; at 1.2 µM -7% | [10]; at 3.7 µM -1% | [10]; [17] -25% | [10]; at 11.0 µM 15% | [10]; at 33.0 µM 34% | [10]; [18] 50% | [10]; at 100.0 µM 67% | [11]; at 1.2 µM 0% | [11]; at 3.7 µM 3% | [11]; at 11.0 µM 10% | [11]; at 33.0 µM 32% | [16]; at 1.2 µM -3% | [16]; at 3.7 µM 0% | [16]; at 11.0 µM 4% | [16]; at 33.0 µM 4% | [16]; at 100.0 µM 65% | [12]; at 1.2 µM -1% | [12]; at 3.7 µM 3% | [12]; at 11.0 µM 14% | [12]; at 33.0 µM 45% | [13]; [17] -30% | [13]; [18] 56% | [14]; at 1.2 µM -11% | [14]; at 3.7 µM -3% | [14]; at 11.0 µM 4% | [14]; at 33.0 µM 32%
